Structures are written as SMILES. Several values for one entry are separate records, joined by “and”; a condition that tells them apart may be missing. Equal entries are not always repeated. Results filed as inconclusive are left out. Activity calls are given as the source filed them. Unless noted, calls follow the shape of the dose curve; as a rule, active = well fitted curve in the direction sought with a large enough effect; inconclusive = small, poorly fitted or top-dose-only effect, or another doubt; inactive = no such curve, though single readings can be large; an effect the other way counts as inactive or inconclusive.

Assay [1] in a line: Cell Viability - LYMP2-001 (AID 921).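 Also: series mostly up to about 92 µM; 0% = DMSO only and full inhibition = tetraoctylammonium bromide control wells; nearly all actives have a fitted effect of over 70% in size.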 In outline: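 Cellular ATP loss read by luciferase luminescence after 24 h compound exposure at 37 C in complete medium. LYMP2-001 lymphoblastoid cells, 2500/well; qHTS concentration-response data fitted with Hill equation for AC50.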
Assay [2] can be described thus: MultiTox-Fluor Cytotoxicity Assay - LYMP1-002 - Dead Cells (AID 960).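 Also: cells exposed to compound for 16 h at 37 °C; 0% = DMSO and 100% = tetraoctylammonium bromide; nearly all actives have a fitted effect of over 60% in size.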 In outline: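 Concentration-dependent increases in membrane-leaked protease activity are quantified in LYMP1-002 cells after 16 hr treatment; values are normalized against DMSO and tetraoctylammonium bromide (15 uM) controls and AC50 derived by Hill modeling.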
The nature of assay [3]: Cell Viability - LYMP2-005 (AID 967).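 Also: series mostly up to about 92 µM; plate controls were DMSO only for no effect and 92 µM tetraoctylammonium bromide control for full effect.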 In outline: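 LYMP2-005 human lymphoblastoid cells (2500/well) were treated with compounds for 24 h at 37 C. Intracellular ATP was then measured by CellTiter-Glo luminescence after 30 min at room temperature. AC50 values came from Hill-equation fits of qHTS concentration-response data.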
Assay [4] in a line: Cell Viability - LYMP2-011 (AID 969).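 Also: cells exposed to compound for 24 hours; 0% = DMSO only and full inhibition = 92 µM tetraoctylammonium bromide; nearly all actives have a fitted effect of over 60% in size.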 In outline: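 Cells seeded at 2500 per well rest 5 hr before compound addition, then incubate 24 hr at 37 C. CellTiter-Glo reagent is added for 30 min at room temperature before luminescence detection.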
Assay [5] in a line: Cell Viability - LYMP2-013 (AID 970).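 Also: series mostly up to about 92 µM; 0% = DMSO only and full inhibition = tetraoctylammonium bromide control; nearly all actives have a fitted effect of over 55% in size.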 The gist of the method: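 In complete culture medium, human lymphoblastoid cells were dosed for 24 hr at 37 C, with tetraoctylammonium bromide (6.4pM to 92 uM) as positive control. Viability reflects luciferase-based ATP signal; AC50 derived from concentration-response curves.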
The nature of assay [6]: Cell Viability - LYMP2-017 (AID 972).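 Also: series mostly up to about 92 µM; cells exposed to compound for 24 hours at 37 °C; % is scaled to controls: 0 for no effect and ±100 for the full control effect; nearly all actives have a fitted effect of over 55% in size.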 In outline: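 In this qHTS format, lymphoblastoid cells in complete medium receive test compound for a day at 37 C before ATP content is quantified by luciferase luminescence. Reported AC50 figures come from standard Hill-equation curve fitting.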
The nature of assay [7]: Cell Viability - LYMP2-023 (AID 975).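 Also: cellular ATP measured by luciferase luminescence as viability proxy; series mostly up to about 92 µM; cells exposed to compound for 24 hours at 37 °C; plate controls were DMSO only for no effect and 92 µM tetraoctylammonium bromide control for full effect; nearly all actives have a fitted effect of over 55% in size.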 In outline: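 In this qHTS, ATP-based luciferase luminescence (CellTiter-Glo) is quantified in human lymphoblastoid cells after 24 hr compound treatment at 37 C; tetraoctylammonium bromide serves as positive control. Concentration-response curves are Hill-fitted to give AC50.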
Assay [8] can be described thus: Cell Viability - LYMP2-002 (AID 977).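 Also: series mostly up to about 92 µM; plate controls were DMSO only for no effect and 92 µM tetraoctylammonium bromide for full effect.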 The gist of the method:
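In this qHTS viability screen, 2500 human lymphoblastoid cells per well receive compound for 24 hr at 37 C, and luciferase-based ATP luminescence gives the viability signal. Tetraoctylammonium bromide serves as positive control.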

Assay [9] in a line: Cell Viability - LYMP2-007 (AID 979).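 Also: cells exposed to compound for 24 h before reading; 0% = DMSO only and the negative end = 92 µM tetraoctylammonium bromide; nearly all actives have a fitted effect of over 60% in size.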 The gist of the method:
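Measured via luciferase-based ATP quantitation: lymphoblastoid cells, 24 hr compound exposure at 37 C, AC50 from Hill fits.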

A short description of assay [10]: Cell Viability - LYMP2-014 (AID 983).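 Also: series mostly up to about 92 µM; plate controls were DMSO only for no effect and 92 µM tetraoctylammonium bromide for full effect; nearly all actives have a fitted effect of over 50% in size.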 In outline: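 Quantitative HTS in lymphoblastoid cells: 24 hr compound exposure, then CellTiter-Glo ATP luminescence. Positive control was tetraoctylammonium bromide, 6.4pM to 92 uM.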
Assay [11] in a line: Cell Viability - LYMP2-016 (AID 984).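 Also: cells exposed to compound for 24 hours at 37 °C; % is scaled to controls: 0 for no effect and ±100 for the full control effect; nearly all actives have a fitted effect of over 55% in size.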 In outline:
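Cytotoxicity was scored by luminescent ATP content (CellTiter-Glo) after 24 h compound exposure at 37 C of a human lymphoblastoid line at 2500 cells/well. Concentration-response data were fitted to the Hill equation for AC50.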

Assay [12] is described as follows: Cell Viability - LYMP2-018 (AID 985).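 Also: plate controls were DMSO only for no effect and tetraoctylammonium bromide at 92 µM for full effect; nearly all actives have a fitted effect of over 50% in size.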 In outline:
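In this qHTS viability assay, cells are treated for 24 hr and cellular ATP is quantified by luciferase-based luminescence, with tetraoctylammonium bromide as positive control.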

Assay [13] can be described thus: Cell Viability - LYMP2-020 (AID 986). In outline:
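Cells at 2500 per well receive a 24 hr compound exposure at 37 C. Viability is measured as ATP-dependent luciferase luminescence, with AC50 modeled from qHTS concentration-response curves.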

Assay [14] is described as follows: Cell Viability - LYMP2-022 (AID 987). The gist of the method:
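In this qHTS cytotoxicity screen, compound titrations were incubated 24 hr at 37 C with human lymphoblastoid cells in complete medium. Luciferase-based ATP luminescence provided the viability signal.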

The nature of assay [15]: Cell Viability - LYMP2-024 (AID 988).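 Also: plate controls were DMSO only for no effect and 92 µM tetraoctylammonium bromide for full effect; nearly all actives have a fitted effect of over 60% in size.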 In outline: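 Cells at 2500 per well received compound for 24 hr after a 5 hr settling period. Viability was scored by CellTiter-Glo luminescence, with AC50 from Hill fits.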
The target of assay [16] is Retinoic acid receptor RXR-alpha (Homo sapiens) (UniProt P19793). The assay can be described thus: qHTS assay for small molecule agonists of retinoid X receptor alpha signaling (AID 588544; calls by dose curve;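 also: 0% = DMSO basal wells and 100% = reference agonist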). Background: qHTS replaces the single test concentration by a dilution series.
Assay [17] is described as follows: qHTS assay for small molecule antagonists of retinoid X receptor alpha signaling (AID 588546; active = well fitted inhibition curve with a large enough effect in the signal ratio, with a control signal flat, not every such curve was filed as active; the % refers to the signal ratio;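 also: cells stimulated with 9-cis-retinoic acid as agonist; % is scaled to controls: 0 for no effect and ±100 for the full control effect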). Conditions: HEK293T RXRa-UAS-bla, beta-lactamase ratio, antagonist mode; measured here: W530 green channel, cytotoxicity proxy. The gist of the method:
(§1)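 Beta-lactamase reporter inhibition, read as CCF4 fluorescence ratio (ex 405, em 460/530 nm) after 2 h at RT. HEK293T UAS-bla cells, 2500/well, were stimulated with 9-cis-RA at 500 or 100 nM final alongside test compound for 18 h at 37 C.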

Assay [18] has as its target Retinoic acid receptor RXR-alpha (Homo sapiens) (UniProt P19793). The description is as above. Particulars: HEK293T RXRa-UAS-bla, beta-lactamase ratio, antagonist mode. In outline: as §1
Assay [19] in a line: qHTS assay for small molecule disruptors of the mitochondrial membrane potential - 1 hr assay (AID 651754; calls by dose curve; also: % is scaled to controls: 0 for no effect and ±100 for the full control effect; nearly all actives have a fitted effect of over 35% in size). In outline: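 In this qHTS format, a 1 hr compound treatment of HepG2 cells precedes Mito-MPS staining, and membrane potential is judged from aggregate (red) against monomer (green) fluorescence intensity.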
Assay [20] is described as follows: qHTS assay for environmental chemicals that activate the Aryl hydrocarbon Receptor (AhR) signaling pathway (AID 651777). Also: % of control where 0% means no effect; nearly all actives have a fitted effect of over 15% in size. Conditions: 1A2-DRE human hepatoma cells, luciferase, 24 h; activation: stronger effect = higher value. The gist of the method:
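Following a 24 hr incubation with test chemicals at 37 C and 5% CO2, 1A2-DRE human hepatoma cells received One-Glo reagent; after 30 min at room temperature, luciferase output reflected CYP1A2 induction via AhR.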

Sequence of Retinoic acid receptor RXR-alpha (Homo sapiens) (P19793 whole entry, looked up): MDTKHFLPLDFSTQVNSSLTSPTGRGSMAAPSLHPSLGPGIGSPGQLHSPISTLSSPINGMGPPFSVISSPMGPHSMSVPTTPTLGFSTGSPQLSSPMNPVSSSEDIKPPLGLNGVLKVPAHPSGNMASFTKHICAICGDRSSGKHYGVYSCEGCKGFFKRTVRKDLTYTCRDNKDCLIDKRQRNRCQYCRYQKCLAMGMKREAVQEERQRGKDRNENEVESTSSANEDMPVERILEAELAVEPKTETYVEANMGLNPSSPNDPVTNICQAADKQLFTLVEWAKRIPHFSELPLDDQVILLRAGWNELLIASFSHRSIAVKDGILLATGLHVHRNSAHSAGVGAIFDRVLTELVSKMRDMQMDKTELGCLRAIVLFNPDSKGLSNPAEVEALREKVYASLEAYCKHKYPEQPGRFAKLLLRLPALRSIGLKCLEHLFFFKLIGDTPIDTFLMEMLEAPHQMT

Consider `Cc1ccccc1N`, for which the Potency entry in assay [1], in [2], in [3], in assay [4], in [5] and in assay [6] was “inactive” in each case. For the same compound, the Potency result in assay [7], in assay [8], in assay [9], in [10], in [11] and in assay [12] was “inactive” in each case. Besides, the Potency entry in assay [13], in assay [14], in assay [15], in assay [16] and in assay [19] was “inactive” in each case. Further, the figures for the max response in assay [17] and in assay [18] were -2.57% and 13.9% (inactive), respectively. For the same compound, the activation in assay [20] is 4.33% (inactive) and 3.03% (inactive).

For `Oc1ccc(Cl)cc1Cl`, the Potency entry in [1], in assay [3], in [4], in [5], in assay [6] and in [7] was “inactive” throughout. In addition, the Potency result in assay [8], in [9], in assay [10], in [11], in [12] and in assay [13] was “inactive” each time. The Potency result in assay [14], in assay [15], in [16] and in assay [19] was “inactive” each time. Further, the max response in assay [17] is -7.11% and -14.1%; in assay [18], -2.36% (inactive) and -1.51% (inactive). For the same compound, the activation in assay [20] is 0.13% (inactive) and 0.875% (inactive).

Consider `c1nc[nH]n1`, for which the Potency entry in [1], in assay [2], in assay [3], in [4], in assay [5] and in [6] was “inactive” in each case. Moreover, the Potency result in assay [7], in assay [8], in assay [9], in assay [10], in assay [11] and in [12] was “inactive” each time. For the same compound, the Potency result in [13], in assay [14], in assay [15], in [16] and in assay [19] was “inactive” each time. For the same compound, the max response was 6.06% in assay [17] and 5.33% (inactive) in assay [18]. The activation in [20] is -0.221% (inactive).

With `Clc1cccc(C(Cl)(Cl)Cl)n1`, the Potency entry in [1], in [3], in assay [4], in assay [5], in [6] and in assay [7] was “inactive” in each case. For the same compound, the Potency result in [8], in assay [9], in assay [10], in assay [11], in [12] and in assay [13] was “inactive” each time. Also, the Potency entry in assay [14], in assay [15], in assay [16] and in [19] was “inactive” throughout. The max response in assay [17] was -2.2% and -16.3%; in assay [18] it was 0.436% (inactive) and 2.35% (inactive). In assay [20], the activation was -1.44% (inactive) and -0.611% (inactive).

For the compound `ClC(Cl)=C(Cl)C(Cl)=C(Cl)Cl`, the Potency result in assay [2], in assay [3], in assay [4], in assay [5], in assay [7] and in [8] was “inactive” each time. The Potency entry in assay [9], in assay [10], in assay [12], in [16] and in [19] was “inactive” each time. Also, the max response in [17] was -3.71% and -13.6%; in assay [18], -0.928% (inactive) and 1.51% (inactive). The activation in [20] is -0.54% (inactive) and -2.12% (inactive).

Take `O=[N+]([O-])c1cccc2ccccc12`: the Potency result in assay [1], in assay [2], in [3], in [4], in [5] and in assay [6] was “inactive” throughout. Moreover, the Potency result in assay [7], in assay [8], in [9], in assay [10], in assay [11] and in assay [12] was “inactive” throughout. Moreover, the Potency entry in assay [13], in [14], in [15], in assay [16] and in [19] was “inactive” each time. Also, the max response in assay [17] was -1.12% and -4.23%; in assay [18], 5.1% (inactive) and -1.16% (inactive). Moreover, in [20], the activation was 0.626% (inactive) and 5.73% (inactive).

(Values after PubChem BioAssay (NCATS).)
